PubChem BioAssay AID1259249 (Broad Institute, 2017)
“And” between values parts separate entries of the source, which are not always exact repeats. Equal values may be shown once. Among all 86,000 compounds or so, about 220 (0.26%) were called active. The sample as a whole holds a higher share of actives than the screen did. A number with no mark means an inactive call.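 Rule for the calls: active = mean growth activity at or below -80% and every replicate also at or below -80%; inconclusive = mean at or below -80% but some replicate above -80%; inactive = mean growth activity above -80%.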

Experiment: C. difficile growth inhibitors, primary screen, HTS (AID 1259249);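 note: 0% = DMSO wells and -100% = levofloxacin 16 µg/mL wells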
Conditions: Clostridium difficile clinical isolate growth, OD600, 24 h; active compounds read low; screened at 16 µg/mL (by protocol)

Structure (SMILES) | growth activity, negative = inhibition
Cc1ccccc1S(=O)(=O)NCC[C@@H]1CC[C@H](NC(=O)C2CCC2)[C@@H](CO)O1 | 2.36%
O=C(O)CCCCCCC(=O)NOCc1ccccc1 | -0.197%
O=C(C1CCCC1)N1CC(=O)N2[C@H](C1)[C@@H](c1ccc(-c3ccccc3F)cc1)[C@@H]2CO | 2.69%
CCCNC(=O)N1CCC2(CC1)CN(C(=O)CN1CCOCC1)[C@H](CO)c1[nH]c3cc(OC)ccc3c12 | 5.44%
COCC#Cc1ccc([C@H]2[C@H]3CN(Cc4ccncc4)CCCCN3[C@H]2CO)cc1 | 13.5%
CN(C)C(=O)c1ccc(-c2ccc(C3[C@@H]4CN(C(=O)Nc5ccccc5)C[C@H]3N4)cc2)cc1 (some centres undefined) | 4.58%
O=C(C[C@H]1CC[C@H]2[C@@H](COC[C@@H](O)CN2CC2CCCC2)O1)NCC1CC1 | -1.93%
CC=Cc1ccc2n(c1=O)C[C@H]1[C@H](CO)[C@@H](C(=O)NC3CCCC3)N(Cc3cccnc3)[C@@H]21 (mixture of isomers) | 1.31%
CC(C)C(=O)Nc1ccc2c(c1)C(=O)N(C)[C@@H]1CC[C@@H](CC(=O)NCCc3ccccc3)O[C@H]1CO2 | -2.19%
CCCNC(=O)Nc1ccc2c(c1)OC[C@H](C)N(CCC(F)(F)F)C[C@H](C)[C@@H](OC)CN(C)C2=O | -16.2%
CC(=O)N1[C@H](CO)[C@H](c2ccccc2)[C@H]1CN(C(=O)c1ccccc1F)C(C)C | 2.62%
CCCC(=O)Nc1ccc2c(c1)OC[C@H](C)N(C(=O)CC)C[C@H](C)[C@@H](OC)CN(C)C2=O | -5.26%
O=C(Cc1ccccc1)N1CC2(C1)[C@H](c1ccccc1)[C@@H](CO)N2C(=O)c1cccnc1 | 1.92%
O=C(C1CCOCC1)N1CC(=O)N2[C@H](CO)[C@H](c3ccc(C#Cc4cccc(F)c4)cc3)[C@H]2C1 | -20.7%
Cc1noc(C)c1NC(=O)N(C)C[C@H]1OCCCC[C@@H](C)Oc2ccc(NS(=O)(=O)c3ccc(Cl)cc3)cc2C(=O)N([C@@H](C)CO)C[C@H]1C | -9.03%
CN1C(=O)c2cc(NC(=O)C3CCCCC3)ccc2OC[C@H]2O[C@@H](CC(=O)NC3CCCC3)CC[C@@H]21 | -2.9%
COc1ccc(C#Cc2cnc3c(c2)C(=O)N([C@H](C)CO)C[C@@H](C)[C@H](CN(C)C(=O)Nc2cccc(OC)c2)O3)cc1 | -9.72%
CCCNC(=O)N1CC2(C1)[C@H](c1ccccc1)[C@@H](CO)N2Cc1cccc(Cl)c1 | 17%
O=C(C[C@@H]1C=C[C@@H](NS(=O)(=O)c2ccccc2)[C@H](CO)O1)N1CCN(c2ccccc2)CC1 | 0.541%
COc1ccc(CN(C)C[C@@H]2OCCCC[C@H](C)Oc3ccc(NS(=O)(=O)c4ccc(F)cc4)cc3C(=O)N([C@H](C)CO)C[C@H]2C)cc1 | 8.17%
Cc1ccc(S(=O)(=O)N[C@@H]2CC[C@@H](CCn3cc(C4CC4)nn3)O[C@@H]2CO)cc1 | -1.26%
Cc1ccc(-c2cnc3c(c2)C(=O)N([C@H](C)CO)C[C@H](C)[C@@H](CN(C)C(=O)c2cccc(F)c2)O3)cc1 | 0.45%

Structure (SMILES) | growth activity, negative = inhibition
COc1cccc(S(=O)(=O)N2[C@@H]3CNC[C@H]2C3c2ccc(-c3ccccc3OC)cc2)c1 (some centres undefined) | 17.5% and 1.35%
COCCNC(=O)C[C@H]1CC[C@@H]2[C@@H](COc3ccc(NC(=O)C4CCOCC4)cc3C(=O)N2C)O1 | -4.68%
COCc1cn(CC[C@@H]2CC[C@@H](NC(=O)Nc3ccc(C(F)(F)F)cc3)[C@H](CO)O2)nn1 | 1.56%
CO[C@@H]1CN(C)C(=O)c2cc(NC(=O)C3CCC3)ccc2OC[C@H](C)N(Cc2ccccn2)C[C@H]1C | -0.0418%
N#Cc1ccc(-c2ccc(C3[C@H]4CNC[C@@H]3N4S(=O)(=O)c3ccccc3F)cc2)cc1 (some centres undefined) | 29.2%
COc1ccc(S(=O)(=O)N2CC[C@@H]3[C@H](CO)Nc4ccc(C#Cc5cccc(OC)c5)cc4[C@@H]32)cc1 | 47.9%
CNC(=O)C[C@@H]1CC[C@@H]2[C@@H](COc3ccc(NC(=O)c4ccc(F)cc4)cc3C(=O)N2C)O1 | 8.61%
COc1ccc2c3c(n(C)c2c1)[C@H](CO)N(S(=O)(=O)c1ccc(C)cc1)CC31CCN(C(=O)c2ccccn2)CC1 | 3.65%
O=C(c1cnccn1)N1CC2(C1)[C@H](c1ccccc1)[C@H](CO)N2C(=O)c1ccccc1 | -0.792%
C[C@H](CO)N1C[C@H](C)[C@@H](CN(C)C(=O)C2CCC2)Oc2cc(C3=CCCCC3)ccc2S1(=O)=O | -7.06%
COc1ccccc1NC(=O)N1C[C@@H]2[C@H](c3ccccc31)[C@H](CO)N2CC1CCOCC1 | 8.14%
CN(C)CC(=O)N[C@H]1CC[C@H](CCNC(=O)C2CCCCC2)O[C@H]1CO | -2.36%
C[C@@H]1CN([C@@H](C)CO)C(=O)c2cc(NS(=O)(=O)c3cn(C)cn3)ccc2O[C@@H](C)CCCCO[C@H]1CN(C)S(=O)(=O)c1cccs1 | 1.84%
CCS(=O)(=O)N1CC2(CN(Cc3ccccc3)[C@@H](CO)c3c2c2ccc(OC)cc2n3C)C1 | 10.4%
CC(=O)N(C)C[C@H]1[C@H](c2ccc(C3=CCCCC3)cc2)[C@H](CO)N1CC1CC1 | 33.9%
O=C(CC1CC1)N1[C@@H](CO)[C@@H](c2ccccc2)C12CN(S(=O)(=O)c1ccccc1)C2 | 1.02%
CCS(=O)(=O)N1CC(=O)N2[C@H](CO)[C@@H](c3ccc(C#Cc4cccc(F)c4)cc3)[C@@H]2C1 | -11.9%
C[C@@H]1CN([C@H](C)CO)C(=O)c2cc(NC(=O)Nc3ccc(C(F)(F)F)cc3)ccc2O[C@@H](C)CCCCO[C@@H]1CN(C)Cc1ccc(C(F)(F)F)cc1 | 0.541%
CN1c2ccc(-c3ccccc3)cc2[C@H]2[C@H](CCN2C(=O)c2ccc3c(c2)OCO3)[C@H]1CO | -20.7%
CO[C@@H]1CN(C)C(=O)c2ccc(NC(=O)C3CC3)cc2OC[C@H](C)N(C(C)=O)C[C@H]1C | 0.555%
CS(=O)(=O)N1[C@H](C#N)[C@H](c2ccccc2-c2ccc(F)cc2)[C@@H]1CO | 7%
C[C@H]1CN([C@@H](C)CO)C(=O)c2cc(C#CC3CCCC3)cnc2O[C@@H]1CN(C)C(=O)Cc1ccccn1 | -9.22%

Structure (SMILES) | growth activity, negative = inhibition
COc1ccc2c3c(n(C)c2c1)[C@@H](CO)N(C(=O)Nc1ccccc1F)CC31CCN(C(=O)c2ccccc2F)CC1 | -1.72%
C[C@@H]1CCCCO[C@H](CN(C)CC2CCCCC2)[C@H](C)CN([C@H](C)CO)C(=O)c2cc(NS(=O)(=O)c3ccc(F)cc3)ccc2O1 | 11.3%
CC(=O)Nc1ccc2c(c1)C(=O)N(C)[C@@H]1CC[C@H](CC(=O)NCc3ccccc3)O[C@H]1CO2 | 6.07%
CO[C@H]1O[C@H](CO)[C@@H](OC(=O)Nc2ccc(C(F)(F)F)cc2)[C@H](OC(=O)Nc2ccc3c(c2)OCO3)[C@H]1OC(=O)Nc1ccc2c(c1)OCO2 | 16.4%
COc1ccc2c3c([nH]c2c1)[C@@H](CO)N(Cc1nccs1)CC31CCN(C(=O)C2CCCC2)CC1 | 1.43%
CO[C@H]1CN(C)C(=O)c2ccc(NS(=O)(=O)c3ccccc3)cc2OC[C@H](C)N(Cc2nccs2)C[C@@H]1C | 1.37%
CO[C@@H]1CN(C)C(=O)c2ccc(NC(=O)Nc3cc(Cl)cc(Cl)c3)cc2OC[C@H](C)NC[C@H]1C | -99.2% (active)
COc1ccccc1S(=O)(=O)N1C[C@@H]2N[C@H](C1)C2c1ccc(-c2cccc(C)c2)cc1 (some centres undefined) | 66.4% and 49%
COCC(=O)N1CC2(C1)[C@@H](c1ccc(-c3cccc(F)c3)cc1)[C@@H](CO)N2C(=O)COC | -0.178%
CO[C@@H]1CN(C)C(=O)c2cc(NC(=O)Nc3cccc(Cl)c3)ccc2OC[C@@H](C)N(C)C[C@@H]1C | -2.08%
C/C=C/c1ccc([C@H]2[C@H](CO)N(C(=O)CN(C)C)C23CN(C(=O)C2CC2)C3)cc1 | -0.638%
COc1ccccc1CN1[C@H](CO)[C@@H](c2ccccc2)C12CN(C(=O)c1cnccn1)C2 | 5.54%
CCCNC(=O)N1[C@H](CO)[C@@H]2c3ccccc3N(C(=O)C3CC3)C[C@@H]21 | 1.07%
COc1ccc2c3c([nH]c2c1)[C@@H](CO)N(C(C)=O)CC31CN(C(=O)Nc2ccc(F)cc2)C1 | 1.62%
Cc1ccccc1S(=O)(=O)N1C[C@@H]2N[C@H](C1)C2c1ccc(-c2cccc(C(=O)N(C)C)c2)cc1 (some centres undefined) | 4.24%
N#C[C@@H]1[C@H](c2ccc(C#CC3CCCCC3)cc2)[C@@H](CO)N1S(=O)(=O)c1ccccc1 | -14.1%
CCCC(=O)N1CC2(CN(C(=O)NC(C)C)C2)c2c([nH]c3cc(OC)ccc23)[C@@H]1CO | -10.9%
C/C=C/c1ccc([C@H]2[C@@H](CO)N(C(=O)CC)[C@H]2CN(C)C(=O)C2CC2)cc1 | -2.06%
CCS(=O)(=O)Nc1ccc2c(c1)C(=O)N(C)[C@@H]1CC[C@@H](CC(=O)NC)O[C@H]1CO2 | 3.49%
C[C@@H]1CN([C@H](C)CO)S(=O)(=O)c2ccc(C3=CCCC3)cc2O[C@H]1CN(C)C(=O)CC1CC1 | 3.03%
